Data from PubChem BioAssay (EPA / NIEHS).
Calls of active or inactive are those of the source. The calls were made as follows: active = hit-call score of the fitted dose curve at least 0.9, where 1 is the maximum; inactive = score below 0.9.

Assays:
[1] = target: Paired box protein Pax-6 (Homo sapiens) (UniProt P26367); test: ATG_Pax6_CIS: Attagene CIS-FACTORIAL HepG2 Assay for human Paired Box 6 (PAX6) (AID 2282956); conditions: HepG2 CIS-FACTORIAL PAX6 reporter transcription, RNA readout; actives raise or lower the signal
Paired box protein Pax-6 (Homo sapiens), sequence (P26367 whole entry, looked up): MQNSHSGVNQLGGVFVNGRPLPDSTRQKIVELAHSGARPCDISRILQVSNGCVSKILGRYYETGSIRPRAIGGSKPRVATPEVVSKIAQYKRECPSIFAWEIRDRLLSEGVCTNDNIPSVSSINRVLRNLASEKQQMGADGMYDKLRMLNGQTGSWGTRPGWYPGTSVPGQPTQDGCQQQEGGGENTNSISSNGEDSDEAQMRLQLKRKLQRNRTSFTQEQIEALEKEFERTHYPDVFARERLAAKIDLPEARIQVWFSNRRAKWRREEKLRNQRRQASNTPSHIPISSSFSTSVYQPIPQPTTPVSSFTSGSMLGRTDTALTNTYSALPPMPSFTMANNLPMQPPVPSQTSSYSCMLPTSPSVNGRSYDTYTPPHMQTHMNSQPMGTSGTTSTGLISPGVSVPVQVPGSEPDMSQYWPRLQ
In short: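 HepG2 cells transiently transfected with cis-promoter-driven multiplexed reporter units sensing endogenous transcription factor activity; 24 h chemical exposure. Reporter mRNA quantified by RT-PCR, 6-FAM labelling, HpaI digestion and capillary electrophoresis; bidirectional fit versus DMSO baseline.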

[2] = ATG_PXRE_CIS: Attagene CIS-FACTORIAL HepG2 Assay for human Pregnane X Receptor Element (PXRE) (AID 2282957); conditions: HepG2 Attagene CIS-FACTORIAL PXRE reporter, mRNA; actives raise or lower the signal
In short: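 HepG2 cells transiently transfected with cis-regulated multiple reporter transcription units; endogenous factor activity measured as reporter mRNA 24 h after dosing. RT-PCR, fluorescent primer extension, HpaI digestion, capillary electrophoresis; bidirectional fit versus DMSO baseline.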

[3] = ATG_RORE_CIS: Attagene CIS-FACTORIAL HepG2 Assay for human RAR-related Orphan Receptor Element (RORE) (AID 2282959); conditions: HepG2 Attagene cis-factorial RORE reporter, mRNA; actives raise or lower the signal
In short: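 Fluorescence intensity of reporter-specific cDNA fragments, separated by capillary electrophoresis, gives the signal. Source: HepG2 liver cells transiently transfected with cis-element reporters and exposed 24 h; DMSO-normalized bidirectional fit.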

[4] = ATG_Sox_CIS: Attagene CIS-FACTORIAL HepG2 Assay for human SRY-box transcription factor (SOX) (AID 2282960); conditions: HepG2 Attagene cis-factorial SOX reporter, mRNA; actives raise or lower the signal
In short: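 After 24 h of chemical treatment, transfected HepG2 reporter cells are lysed for total RNA. Transcript levels come from RT-PCR with labelled primer extension and capillary electrophoresis, analysed bidirectionally versus DMSO.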

[5] = target: Transcription factor Sp1 (Homo sapiens) (UniProt P08047); test: ATG_Sp1_CIS: Attagene CIS-FACTORIAL HepG2 Assay for human Specificity Protein 1 (Sp1) (AID 2282961); conditions: HepG2 Sp1 cis-reporter transcription, actives raise or lower the signal
Transcription factor Sp1 (Homo sapiens), sequence (P08047 whole entry, looked up): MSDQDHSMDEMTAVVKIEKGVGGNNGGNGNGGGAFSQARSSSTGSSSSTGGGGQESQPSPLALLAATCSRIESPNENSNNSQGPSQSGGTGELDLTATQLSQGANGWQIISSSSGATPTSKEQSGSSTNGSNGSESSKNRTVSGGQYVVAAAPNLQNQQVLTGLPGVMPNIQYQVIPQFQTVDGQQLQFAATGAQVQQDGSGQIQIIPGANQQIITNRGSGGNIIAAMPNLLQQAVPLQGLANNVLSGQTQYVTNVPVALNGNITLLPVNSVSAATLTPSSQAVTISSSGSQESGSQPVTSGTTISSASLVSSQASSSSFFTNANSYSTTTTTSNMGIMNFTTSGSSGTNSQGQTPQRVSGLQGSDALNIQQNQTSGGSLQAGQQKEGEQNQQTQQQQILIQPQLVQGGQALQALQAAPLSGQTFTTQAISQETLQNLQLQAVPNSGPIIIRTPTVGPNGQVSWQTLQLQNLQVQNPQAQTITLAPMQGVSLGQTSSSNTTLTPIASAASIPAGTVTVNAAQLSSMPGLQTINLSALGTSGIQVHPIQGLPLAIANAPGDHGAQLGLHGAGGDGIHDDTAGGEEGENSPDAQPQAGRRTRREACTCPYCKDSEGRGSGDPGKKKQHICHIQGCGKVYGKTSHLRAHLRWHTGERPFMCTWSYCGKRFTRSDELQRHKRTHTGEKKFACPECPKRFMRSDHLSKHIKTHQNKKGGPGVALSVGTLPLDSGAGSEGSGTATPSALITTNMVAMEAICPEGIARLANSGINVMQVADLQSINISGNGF
In short: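 Sp1-driven reporter mRNA, read as capillary electrophoresis fluorescence after RT-PCR, in transiently transfected HepG2 cells dosed for 24 h; signal change in either direction relative to DMSO.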

[6] = ATG_SREBP_CIS: Attagene CIS-FACTORIAL HepG2 Assay for human Sterol Regulatory Element Binding (SREBP) (AID 2282962); conditions: HepG2 Attagene cis-factorial SREBP reporter, mRNA; actives raise or lower the signal
In short: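 HepG2 cells transiently transfected with multiplexed cis-promoter reporter units sensing endogenous transcription factors; reporter mRNA measured 24 h after dosing by RT-PCR, 6-FAM labeling, HpaI digestion and capillary electrophoresis. Bidirectional fit versus DMSO.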

[7] = target: Signal transducer and activator of transcription 3 (Homo sapiens) (UniProt P40763); test: ATG_STAT3_CIS: Attagene CIS-FACTORIAL HepG2 Assay for human Signal Transducer and Activator of Transcription 3 (STAT3) (AID 2282963); conditions: HepG2, Attagene cis-factorial STAT3 reporter transcription; actives raise or lower the signal
Signal transducer and activator of transcription 3 (Homo sapiens), sequence (P40763 whole entry, looked up): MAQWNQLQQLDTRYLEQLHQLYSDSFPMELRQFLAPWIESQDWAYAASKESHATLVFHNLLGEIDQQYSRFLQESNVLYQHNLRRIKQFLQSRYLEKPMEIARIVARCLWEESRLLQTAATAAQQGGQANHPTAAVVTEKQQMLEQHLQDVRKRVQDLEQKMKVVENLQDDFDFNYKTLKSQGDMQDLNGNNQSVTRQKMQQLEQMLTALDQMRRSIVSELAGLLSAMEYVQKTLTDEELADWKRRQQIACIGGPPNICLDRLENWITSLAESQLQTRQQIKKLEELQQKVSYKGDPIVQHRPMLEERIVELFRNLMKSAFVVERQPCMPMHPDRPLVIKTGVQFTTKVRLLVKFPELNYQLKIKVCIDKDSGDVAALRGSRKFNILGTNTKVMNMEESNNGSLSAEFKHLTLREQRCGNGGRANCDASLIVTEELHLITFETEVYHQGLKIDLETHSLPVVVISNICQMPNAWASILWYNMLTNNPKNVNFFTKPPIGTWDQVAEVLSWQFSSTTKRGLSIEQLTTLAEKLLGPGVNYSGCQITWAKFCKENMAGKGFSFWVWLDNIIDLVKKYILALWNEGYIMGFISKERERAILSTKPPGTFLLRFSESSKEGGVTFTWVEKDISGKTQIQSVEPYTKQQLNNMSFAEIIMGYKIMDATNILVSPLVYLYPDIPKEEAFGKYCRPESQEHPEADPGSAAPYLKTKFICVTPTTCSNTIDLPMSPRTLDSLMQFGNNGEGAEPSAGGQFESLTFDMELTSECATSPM
In short: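 Transcript-level reporter assay. HepG2 transient MRTU transfection, 24 h exposure, fluorescence detection after RT-PCR and CE; DMSO baseline.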

[8] = ATG_TA_CIS: Attagene CIS-FACTORIAL HepG2 Assay for human TA Basal Promoter (AID 2282964); conditions: HepG2 Attagene CIS-factorial TA basal promoter reporter; actives raise or lower the signal
In short: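 Background internal-marker endpoint from a 52-component HepG2 cis-reporter panel. Cells treated 24 h; reporter transcripts quantified via RT-PCR and CE fluorescence against DMSO baseline.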

[9] = ATG_TCF_b_cat_CIS: Attagene CIS-FACTORIAL HepG2 Assay for human T-Cell-Factor with beta-catenin (TCF/b-cat) (AID 2282965); conditions: HepG2 TCF/beta-catenin cis-reporter transcription, actives raise or lower the signal
In short: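 Using capillary electrophoresis as the read-out, labelled reporter cDNA fragments from transiently transfected HepG2 were sized and quantified. Exposure lasted 24 hours; activity in either direction was referenced to DMSO.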

Measured: AC50

CNCc1ccc(NC(=O)c2c[nH]c3c2C(=O)CCC3)cc1
active: [9] 24.1 µM
inactive: all other assays above

O=C(O)CC(O)C(=O)O (centres undefined)
not listed: [5]
inactive: all other assays above

CC[C@H]1CC[C@H](NCc2cc3c(cc2OC)[C@H]2C[C@H]2C(=O)N3C)[C@H](c2ccccc2)N1
active: [2] 4.91 µM | [5] 47.5 µM | [6] 36.6 µM | [9] 100 µM
inactive: all other assays above

COCCOCCOCCOC
inactive: all assays above

CCOc1cccc(-n2cc(C(=O)N3CCN(c4cc(C(=O)O)c5ccccc5c4)CC3)nc2-c2ccc(C)cc2)c1
active: [1] 33 µM | [2] 41.4 µM | [3] 26.1 µM | [6] 3.92 µM | [9] 22.3 µM
inactive: [4] | [5] | [7] | [8]

CC(=O)OCCC(C)C
inactive: all assays above

CCc1cc(SCc2sc(-c3ccc(C(F)(F)F)cc3)nc2CN2CCN(c3ccc(OC)cc3)CC2)ccc1OCC(=O)O
inactive: [2] | [4] | [5] | [7]
active: [1] 17.5 µM | [3] 11 µM | [6] 0.225 µM | [8] 14.8 µM | [9] 7.72 µM

O=C(OC[C@H]1O[C@@H](OC(=O)c2cc(O)c(O)c(OC(=O)c3cc(O)c(O)c(O)c3)c2)[C@H](OC(=O)c2cc(O)c(O)c(OC(=O)c3cc(O)c(O)c(O)c3)c2)[C@@H](OC(=O)c2cc(O)c(O)c(OC(=O)c3cc(O)c(O)c(O)c3)c2)[C@@H]1OC(=O)c1cc(O)c(O)c(OC(=O)c2cc(O)c(O)c(O)c2)c1)c1cc(O)c(O)c(OC(=O)c2cc(O)c(O)c(O)c2)c1
inactive: all assays above

CC[C@H](C)C(=O)O[C@H]1C[C@@H](C)C=C2C=C[C@H](C)[C@H](CC[C@@H]3C[C@@H](O)CC(=O)O3)[C@H]21
active: [2] 1.8 µM | [6] 1.36 µM
inactive: all other assays above

CCCCCCCCO
active: [9] 20.5 µM
inactive: all other assays above

Cc1[nH]cnc1C[C@H]1CCc2c(C)c3ccccc3n2C1=O
active: [1] 37.2 µM | [2] 7.57 µM | [3] 18.9 µM | [8] 29.7 µM | [9] 15.8 µM
inactive: [4] | [5] | [6] | [7]

CN(C)c1ccc(Cc2ccc(N(C)C)cc2)cc1
active: [2] 26.6 µM | [5] 100 µM | [6] 43.4 µM
inactive: all other assays above

Cc1ccc(O)cc1
not listed: [5]
inactive: all other assays above

CCCC(=O)OCC
inactive: all assays above

CCOCCOCCOCCO
inactive: all assays above

COc1ccc2sc(C(=O)Nc3nnn[nH]3)c(OC(C)C)c2c1
active: [1] 129 µM | [3] 149 µM | [6] 39.7 µM | [8] 70.7 µM
inactive: [2] | [4] | [7] | [9]

CCCN(C1CCN(C(=O)C2CCNCC2)CC1)[C@@H]1CCc2ccc(OC)cc2C1
active: [2] 100 µM | [9] 113 µM
not listed: [5]
inactive: all other assays above

Clc1nc(Cl)c(Cl)c(Cl)c1Cl
not listed: [5]
inactive: all other assays above

CC(C)=CCCC(C)CCO (centres undefined)
active: [2] 26.6 µM | [9] 167 µM
not listed: [5]
inactive: all other assays above

Oc1ccc2c(c1)-c1ccccc1C2
inactive: [2] | [6] | [7]
active: [1] 33.5 µM | [3] 24.7 µM | [4] 54.2 µM | [8] 37.2 µM | [9] 3.93 µM

O=C(O)c1cc(N=Nc2ccc(S(=O)(=O)Nc3ccccn3)cc2)ccc1O
not listed: [5]
inactive: all other assays above

C=CCCCCCCCCC(=O)O
not listed: [5]
inactive: all other assays above
